The values below come from PubChem BioAssay AID778 (Sanford-Burnham Center for Chemical Genomics, 2007).

About 20,000 (21%) of roughly 96,000 compounds were called active.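 Rule for the calls: active = CYP2C19 inhibition above a set limit at 5 µM in the primary screen (cut at about 50% in these data); inactive = the rest.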 The list is a sample of the results.

In this experiment the target is Cytochrome P450 2C19 (Homo sapiens) (UniProt P33261). Briefly: blockers of cytochrome P450 2C19 activity – biochemical, luminescence, ADME assay, primary screen (AID 778).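 Note: plate controls were negative control wells for no effect and 2.5 mM tranylcypromine positive control for full effect.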 To be noted: CYP2C19 Supersomes, luciferin-H EGE luminescence, 30 min; at 5 µM; stronger effect = higher value.
Cytochrome P450 2C19 (Homo sapiens), sequence (P33261 whole entry, looked up): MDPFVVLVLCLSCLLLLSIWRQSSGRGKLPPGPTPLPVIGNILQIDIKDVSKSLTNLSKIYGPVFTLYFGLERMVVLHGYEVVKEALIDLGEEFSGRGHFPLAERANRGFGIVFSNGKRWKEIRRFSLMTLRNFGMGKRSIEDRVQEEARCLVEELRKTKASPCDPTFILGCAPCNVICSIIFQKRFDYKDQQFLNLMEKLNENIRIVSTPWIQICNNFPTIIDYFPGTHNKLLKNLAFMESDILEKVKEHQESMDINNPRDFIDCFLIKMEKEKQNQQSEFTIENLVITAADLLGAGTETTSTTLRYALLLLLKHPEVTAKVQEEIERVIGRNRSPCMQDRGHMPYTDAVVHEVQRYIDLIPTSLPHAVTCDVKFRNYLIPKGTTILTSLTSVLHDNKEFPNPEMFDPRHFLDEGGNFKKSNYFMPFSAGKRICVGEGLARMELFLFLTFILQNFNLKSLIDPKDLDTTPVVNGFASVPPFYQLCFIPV
Turning to `COc1ccc(OC)c(Nc2nc(-c3ccc(O)c(O)c3)cs2)c1`, the inhibition (usually the drop in the measured response relative to a control, in per cent) is 27.6% (inactive).
Next, `CC(C)CC(=O)N/C(N)=N/c1nc2ccccc2s1`: 36.7% (inactive); `C(=C\c1ccccc1)/CSc1nnc(-c2cccnc2)n1Cc1ccco1`: 72.6% (active).
`O=c1onc(-c2cccs2)n1Cc1ccccc1`: the inhibition was 79.9% (active).
For the molecule `Cn1c(=O)n(C)c2cc(/C=N/NC(=O)c3cccc(Br)c3)ccc21`, the inhibition was 6.4% (inactive).
With `CCOC(=O)c1nnn(-c2nc(OC)nc(N(C)C)n2)c1-c1ccccc1` the figure was 27.7% (inactive); with `COC(=O)c1cc(OC)c(OC)cc1NC(=O)C1CCCO1` (stereo not given), 23.5% (inactive).
Next, `N#CC1=C(N)OC2=C(C(=O)CCC2)C1C1CC=CCC1` (stereo not given): 61.1% (active).
On to `c1nnc2c3c4c(sc3ncn12)CCC4`, for which the inhibition is 1.2% (inactive).
With `CCN(CC)c1ccc(C(=O)OCC(=O)c2ccco2)cc1` the figure was 8.1% (inactive); with `CS(=O)(=O)N(CC(=O)N1CCOCC1)c1ccc2c3c(cccc13)CC2`, 32.7% (inactive).
With `Cc1ccc(S(=O)(=O)NC(=O)N2CCCC(C)(C)C2)cc1` the figure was -4.4% (inactive); with `Cc1ccc(C)n1C(Cc1ccccc1)C(=O)O` (stereo not given), 8.1% (inactive); with `O=C(CCN1C(=O)C2C3C=CC(C3)C2C1=O)Nc1ccccc1F` (stereo not given), 56.5% (active).
Next, `COc1ccccc1NC(=O)CSc1nnc(-c2ccoc2C)n1CCc1ccccc1`: 59.8% (active).
Take `CCN(CC(=O)NC(C)C)C(=O)CCNC(=O)c1ccc(Cl)cc1`: the inhibition was 10.5% (inactive).
As to `COc1cccc2cc(C(=O)N(C)C)c(=O)oc12`, the inhibition was -22.6% (inactive).
`CCn1cc(C(=O)NCc2ccc(OC)cc2OC)c(=O)c2ccc(C)nc21`: the inhibition is 66.3% (active).
Next, `C/C(=C\c1ccco1)C1Nc2cccc3cccc(c23)N1`: 72.8% (active); `Cc1ccc(-c2nnc(SC(C)C#N)n2N)cc1` (stereo not given): 9% (inactive).
Next, `O=C(c1cccc(S(=O)(=O)N2CCOCC2)c1)N1CCOCC1`: -6.3% (inactive); `O=C(Cn1c(=O)sc2ccccc21)Nc1ccc2c(c1)OCCO2`: 7.6% (inactive); `CCCC(NC(=O)c1ccccc1)c1nc2ccccc2n1Cc1ccc(C(=O)OC)o1` (stereo not given): 2.7% (inactive).
With `CCNc1nc(N)nc(-c2cc(Cl)ccc2OC)n1` the figure was 24.4% (inactive).
`O=C(/C=C/Sc1ncn[nH]1)c1ccc(Cl)cc1`: the inhibition was 38.2% (inactive).
Regarding `N#CCSc1nc2ccc(N3CCOCC3)cc2c(=O)n1CCc1ccccc1`, the inhibition was 12.7% (inactive).
With `O=C(c1cccnc1NCc1ccccc1)N1CCOCC1` the figure was 5.8% (inactive); with `Cc1cccc(NC(=O)CSc2nc3c(c(=O)[nH]2)CCCC3)c1C`, 17.6% (inactive); with `Cc1cccc(NC(=O)CN2C(=O)CNC2=O)c1`, -10.1% (inactive).
Next, `O=C1CCCCC(=O)c2ccccc2N1`: 12.2% (inactive); `COc1ccc(OCCCON2C(=O)c3ccccc3C2=O)cc1`: 26.4% (inactive).
Next, `CCC(C(=O)NCc1ccc(OC)cc1)n1nc(C)n2c(cc3occc32)c1=O` (stereo not given): 58.8% (active); `CCOC(=O)Cn1c(-c2cccnc2Cl)nc2ccccc21`: -2% (inactive); `CCC1SC2=NCCN2C1(O)c1ccc(Cl)cc1` (stereo not given): 94.6% (active).
Turning to `Cc1ccsc1C(=O)OCC(=O)c1cc2ccccc2o1`, the inhibition was 44.1% (inactive).
With `CCCS(=O)(=O)N1CCN(C(=O)c2cccs2)CC1` the figure was 11% (inactive); with `CC(C)(C)NS(=O)(=O)CC12CCC(CC1=O)C2(C)C` (stereo not given), 17.8% (inactive).
Next, `O=c1[nH]nc(CSCc2ccccc2Cl)[nH]1`: 1.4% (inactive); `COCCn1c(C)cc(C2=NNC(=Nc3ccc(F)cc3)SC2)c1C`: 20.2% (inactive).
Next, `CC(C)NC(=O)C(=O)N/N=C/c1ccco1`: -7% (inactive); `CCCN1Cc2cccc(C(=O)Nc3ccc(S(=O)(=O)N4CCCCCC4)cc3)c2C1=O`: 18.8% (inactive).
Regarding `CCOc1ccccc1-n1c(SCC(=O)N2CCCC2)nnc1-c1ccoc1C`, the inhibition is 2% (inactive).
With `O=C(c1ccc(CN2CCOCC2)cc1)N1CCN(c2ccccc2F)CC1` the figure was 9.5% (inactive).
With `Cc1cc(C)cc(NC(=O)c2cccc(NC(=O)C3C4CC5OC(=O)C3C5C4)c2)c1` (stereo not given) the figure was 3% (inactive).
Next, `COc1ccc(NC(=O)Nc2cccc3cccnc23)cc1`: 31% (inactive); `CCOC(=O)c1c(NC(=O)c2cccs2)sc(C)c1C`: -10.4% (inactive); `COc1c(Cl)cc(C(=O)Nc2ccc(Cl)cn2)cc1Cl`: 3.2% (inactive).
On to `CN(NC(=O)c1ccccc1)c1nc2ccccc2nc1C(F)(F)F`, for which the inhibition is 35.4% (inactive).
As to `O=C(NCC1CCCO1)c1ccc2ccccc2n1` (stereo not given), the inhibition is -2.7% (inactive).
With `COc1cccc(NC(=O)C(C)Oc2ccccc2)c1` (stereo not given) the figure was 79.9% (active); with `Cn1c(=O)c(C(=O)Nc2ncccn2)c(O)c2ccccc21`, 7.9% (inactive).
Next, `Cc1cccc(C)c1NC(=O)CCS(=O)(=O)c1cccc2nsnc12`: 10.7% (inactive).
Next, `O=C(Nc1ccc(-c2nnc(-c3ccccc3)o2)cc1)C1CCCO1` (stereo not given): 17.1% (inactive); `COC(=O)COc1ccc(S(=O)(=O)Nc2ccc(NC(C)=O)cc2)cc1`: 69.1% (active); `CC(C)N(C(=O)COC(=O)c1ccccc1C(=O)N1CCN(c2ccc(F)cc2)CC1)C(C)C`: 44.2% (inactive).
On to `CCOc1cccc(-c2nn3c(-c4ccccn4)nnc3s2)c1`, for which the inhibition is -1.6% (inactive).
Next, `Nc1ccc(SCCN2C(=O)c3ccccc3C2=O)cc1`: 94.6% (active).
With `Cc1cc(C)c(S(=O)(=O)NCCCN2CCOCC2)cc1Br` the figure was 53.9% (active).
`CCOc1cc(S(=O)(=O)NCc2ccc3c(c2)OCO3)ccc1F`: the inhibition is 91.8% (active).
Next, `N#C/C=C\Oc1ccc(Cl)cc1N`: -2.6% (inactive); `NC(=O)c1nsc(C(=O)N(CC(=O)NCc2ccc(F)cc2)Cc2ccco2)c1N`: 21.3% (inactive).
Next, `COC(=O)c1ccccc1NC(=O)CN(Cc1ccc(Cl)cc1)S(C)(=O)=O`: 96.6% (active); `COc1cccc(N(CC(=O)Nc2cccc(N(C)S(C)(=O)=O)c2)S(C)(=O)=O)c1`: 35.8% (inactive).
With `Cc1ccc(S(=O)(=O)c2nc(NCCCn3ccnc3)sc2Cl)cc1` the figure was 99.4% (active).
Consider `N#C/C(=C(/O)COc1cccc2ccccc12)c1nc2ccccc2[nH]1`, for which the inhibition was 12% (inactive).
With `Cc1ccc(S(=O)(=O)N2CCOCC2)cc1C(=O)NCc1ccc(F)cc1` the figure was 15.3% (inactive); with `COc1ccccc1N1CCN(C(=O)c2cc3c(-c4ccc(Cl)cc4)nn(C)c3s2)CC1`, 74.1% (active).
Next, `C=CCCC(=O)Nc1nc(C)c(-c2csc(Nc3ccc(Cl)cc3)n2)s1`: 56.4% (active); `CCN(CC)Cc1csc2ccc(Br)cc12`: 5.2% (inactive).
Next, `CCOC(=O)CSc1nnc(CNC(=O)c2ccco2)n1-c1ccc(F)cc1`: -4.9% (inactive); `O=C(Nc1nccs1)c1cc(S(=O)(=O)N2CCOCC2)c(Cl)cc1Cl`: 12.5% (inactive).
`O=c1[nH]n(-c2cccc(Cl)c2)c2ncccc12`: the inhibition is -10.9% (inactive).
Next, `CNC(=O)CSc1nnc(CCc2ccccc2)n1-c1ccccc1`: -8.1% (inactive); `Cc1cccc(NC(=O)C2CCCN2S(=O)(=O)c2ccc(F)cc2)c1C` (stereo not given): 16.2% (inactive); `COc1ccc(Nc2nc(=O)[nH]nc2C)cc1`: 5% (inactive).
With `CCCc1nnc(NC(=O)CN2C(=O)c3ccccc3S2(=O)=O)s1` the figure was -6.6% (inactive); with `COc1cccc(-n2c(Cc3cc(=O)[nH]c(=O)[nH]3)nnc2SCC(=O)Nc2ccccc2)c1`, -8.7% (inactive).
Next, `N#Cc1nc(N)nc(N(c2ccccc2)c2ccccc2)n1`: 10.4% (inactive); `Cc1nn(C)c(Oc2ccccc2)c1[N+](=O)[O-]`: 64% (active); `O=C(c1ccco1)N1CCN(C(=O)C2c3ccccc3Oc3ccccc32)CC1`: 88.7% (active).
For the molecule `CC(C)C1N=C2c3ccccc3N=C(SCC(=O)c3ccc(O)c(O)c3)N2C1=O` (stereo not given), the inhibition is 16.6% (inactive).
Regarding `CC(C)C(=O)Nc1ccc2c(c1)oc1ccccc12`, the inhibition is 13.2% (inactive).
Next, `CC(=O)Nc1cccc(-c2csc(Nc3cccc(C)n3)n2)c1`: 5.7% (inactive).
Next, `O=C(O)C1CCN(C(=O)OCc2ccccc2)CC1`: 31.9% (inactive); `CC1(c2ccccc2Cl)NC(=O)N(CC(=O)NC(=O)NCc2ccco2)C1=O` (stereo not given): 22.5% (inactive).
Turning to `CCCCC(CC)C(=O)Nc1ccc(Cl)cn1` (stereo not given), the inhibition was 7.2% (inactive).
Next, `N#C/C(=C\c1ccccc1)c1n[nH]c(Cn2cncn2)n1`: 23.3% (inactive).
Next, `O=C(Oc1ccc2c(c1)CCC2)N1CCOCC1`: 11.1% (inactive).
Next, `O=S(=O)(c1ccc(Sc2nnc3ccccn23)nc1)N1CCOCC1`: 13.2% (inactive).
Turning to `Cc1cccc(C(=O)N2CCCN(C(=O)c3cccc(C)c3)CC2)c1`, the inhibition is 90.5% (active).
For `CCOc1ccc(S(=O)(=O)N2CCCCCC2)c2ccccc12`, the inhibition was 32.3% (inactive).
Turning to `Oc1c(CN2CCN(c3ccc(F)cc3)CC2)cc(Cl)c2cccnc12`, the inhibition was 18.8% (inactive).
With `COc1ccc(CN(Cc2ccco2)S(=O)(=O)c2ccc(S(=O)(=O)N3CCCC3)cc2)cc1` the figure was 38.7% (inactive).
With `O=C(Cn1nnc(-c2ccc3c(c2)OCO3)n1)NCc1ccco1` the figure was 0.8% (inactive); with `CCOC(=O)CCc1c(C)c(C#N)c2[nH]c3ccccc3n2c1=O`, 27.1% (inactive).
